MPTP block: inhibitors of mitochondrial permeability transition pore; AID 602449; inhibition, % at 10 µM; actives 1.4% (n = 360,000); isolated mouse mitochondria, Ca2+ swelling absorbance, 30 min;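 active = inhibition of 50% or more, scaled per plate between neutral and stimulator controls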;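 also: 0% = DMSO wells given calcium and 100% = 1 mM EGTA wells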
F508del corr: correctors of CFTR F508del function in bronchial epithelial cells; CFBE cells, YFP halide quenching; stimulated with forskolin plus potentiator P3; % fluorescence drop versus neutral controls; activity (quench increase), % at 7.58 µM; actives 0.36% (n = 350,000); AID 720511;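 active = mean added fluorescence quench of at least 8% versus neutral control, with both replicates also reaching 8%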;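 also: cells transiently co-express mutant CFTR-F508del with the halide-sensitive YFP; corrector assay measuring rescue of mutant channel to the surface after 24 h compound exposure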
ATG4B inhibitor: inhibitors of human ATG4B cysteine protease. inhibition, % at 8.33 µM. ATG4B cleavage of LC3-PLA2, NBD-HPC fluorescence, 1 h. Q9Y4P1. actives 0.51% (n = 340,000); in the data active = inhibition above about 40%
CendR NRP1 mod: alters CendR peptide binding to human NRP-1; inhibition, % at 25 µM; O14786; FAM-RPARPAR peptide binding to NRP-1, fluorescence polarization; actives 0.85% (n = 360,000);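 active = inhibition or corrected inhibition above about 18%, plus a signal ratio from 0.5 to 1.5, limit read from the data, passing the limit was not always enough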
SKN-1 block: blocks SKN-1 activity in C. elegans; C. elegans VP596 Pgst-4::GFP/RFP ratio, acrylamide-induced, 24 h; inhibition, % at 21.8 µM; actives 0.49% (n = 360,000); AID 624304;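 active = interference check ratio from 0.5 to 1.5 plus GFP to RFP signal ratio inhibition reaching or exceeding a fixed threshold, cut at about 30% in these data, passing the limit was not always enough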
An asterisk follows results filed as active; / = not tested or not shown; ! = not confirmed by another sample. Most compounds without a hit are left out; they make up all but 2.7% or so of the library.

SMILES	MPTP block	F508del corr	ATG4B inhibitor	CendR NRP1 mod	SKN-1 block
Cc1c(C(=O)OCC[N+]2(C)CCCCC2)oc2ccccc12	-12	/	-1	48*	-3
O=C(Nc1ccc(Oc2ccccc2)cc1)C1CC1	7	-4	-9	9	-6
O=C(C[C@H]1CC[C@@H](NC(=O)CC2CC2)[C@@H](CO)O1)NCC(F)(F)F	/	-3	/	/	/
O=C(NCc1ccc(Cl)s1)c1cc(COc2c(F)cccc2F)on1	-1	-4	12	-2	5
Clc1ccc(OCCSc2ncccn2)cc1	0	/	-16	-7	38*
Cc1ccc(/C=C(\NC(=O)c2ccc(C)cc2)C(=O)NCCCn2ccnc2)cc1	2	0	4	-9	-1
Cc1ccc2nc(-c3ccc4c(c3)OCCO4)cn2c1	0	12*	-1	-1	-7
Cc1nc(SCC(=O)NCCc2ccccc2)n[nH]1	-4	/	1	7	-1
COc1cc(Cn2nnc3ccccc32)cc(Br)c1O	1	2	2	23*	9
C[C@@H]1CN([C@@H](C)CO)S(=O)(=O)c2ccc(/C=C/c3ccccc3)cc2O[C@@H]1CN(C)C(=O)c1ccncc1	/	-1	/	/	/
CCOc1ccccc1N1CCN(C(=O)c2ccncc2)CC1	0	/	-7	43*	6
Cc1cc(/C=N/n2cnnc2)c(C)n1-c1ccccc1	-4	/	9	3	9
Cc1ccc(-c2cccc(CN3CCN(C(C)C)C(CCO)C3)c2)o1 (stereo not drawn)	2	11*	-5	3	-8
CC(C)CC#Cc1ccc([C@H]2[C@H](CO)N3C(=O)CN(C(=O)Nc4cc(F)ccc4F)C[C@@H]23)cc1	/	11*	/	/	/
CCC(=O)N(C)C[C@H]1Oc2ncc(C#Cc3ccccc3OC)cc2C(=O)N([C@@H](C)CO)C[C@@H]1C	/	0	/	/	/
Cc1cc(/C=C(\C#N)C(=O)OCC#N)c(C)n1CC(C)C	-1	2	-2	33*	-2
C[C@H]1CCCCO[C@@H](CN(C)C(=O)Nc2cccc3ccccc23)[C@@H](C)CN([C@@H](C)CO)C(=O)c2cc(NC(=O)Cc3ccccc3)ccc2O1	/	0	/	/	/
O=C(CSc1ccccc1C(=O)O)c1ccc(Cl)cc1	-1	0	-3	3	-8
CCC(C)[C@H](NC(=O)Nc1cccc(Cl)c1)C(=O)O (stereo partly drawn)	0	/	-6	20*	-14
COc1ccc2c3c(n(C)c2c1)[C@@H](CO)N(C(=O)c1ccccc1)CC31CN(CC2CC2)C1	/	2	/	/	/
COc1cc(OC)c(-c2c3cc(O)c(=O)cc-3oc3cc(O)c(O)cc23)cc1OC	19	21*	-170	135	67
Cc1[nH]n(-c2cccc3ccccc23)c(=O)c1C=Nc1ccc2[nH]c(=O)[nH]c2c1	4	/	-2	-8	41*
O=C(c1ccc(S(=O)(=O)NCC2CCCO2)cc1)N1CCN(c2cccc(Cl)c2)CC1 (stereo not drawn)	-2	16*	-1	-4	7
CCCN(C[C@H]1[C@@H](c2ccccc2)[C@H](CO)N1C(C)=O)C(=O)NC(C)C	/	-1	/	/	/
O=C(CCS(=O)(=O)c1ccc(Br)s1)N1CCc2ccccc21	-1	/	-2	34*	3
SMILES	MPTP block	F508del corr	ATG4B inhibitor	CendR NRP1 mod	SKN-1 block
COc1ccc(NS(=O)(=O)c2ccc3c(c2)n(C)c(=O)n3C)cc1	1	1	3	-4	37*
COc1ccc(C(=O)Cn2nnc(-c3ccccc3NC(=O)C3CC3)n2)cc1	3	/	2	33*	-14
CC1=C(C(=O)NCc2ccc(Cl)cc2)C2(CCC(C)CC2)OC1=O (stereo not drawn)	5	2	-6	37*	7
OC[C@@H]1CC[C@@H]2O[C@H](CCc3ccc(-c4ccccc4)cc3)[C@@H](n3cc(C4CC4)nn3)C[C@@H]2O1	/	-3	/	/	/
CCCCC(=NCCc1c(C)[nH]c2ccc(OC)cc12)C1=C(O)CC(c2ccccc2)CC1=O (stereo not drawn)	1	11*	9	-3	7
O=C(c1ccccc1F)N1CC2(C1)[C@H](c1ccccc1)[C@H](CO)N2CC1CC1	/	0	/	/	/
Cc1ccc(SCCN2CCN(C)CCC2=O)cc1	0	-2	-2	26*	5
CCCNC(=O)C(Cc1ccccc1)NC(=O)c1ccc(C(C)(C)C)cc1 (stereo not drawn)	1	2	-4	26*	5
C[C@@H]1CN([C@H](C)CO)C(=O)c2cc(NS(C)(=O)=O)ccc2O[C@@H](C)CCCCO[C@@H]1CN(C)C(=O)NC1CCCCC1	/	1	/	/	/
CO[C@@H](CN(C)S(=O)(=O)c1ccc(C)cc1)[C@H](C)CN([C@H](C)CO)S(=O)(=O)c1cccc(Cl)c1	/	15*	/	/	/
Cc1cnc(NC(=O)c2ccc3c(c2)OCCO3)s1	0	9.0*	1	9	6
COC(=O)[C@@]12CCCCN1[C@H](c1ccc(-c3ccc(OC)cc3)cc1)[C@@H]1C(=O)N(C)C(=O)[C@@H]12	-3	-1	-11	5	11
C[C@H]1CN([C@@H](C)CO)C(=O)c2cc(NC(=O)CCCN(C)C)ccc2O[C@@H]1CN(C)S(C)(=O)=O	/	-1	/	/	/
COc1ccc(-c2cc(C(F)F)n3ncc(C(=O)N4CCc5ccccc54)c3n2)cc1	2	14*	-3	-8	-9
O=C(Nc1ccc2c(c1)OCO2)c1cccc(F)c1	-4	/	7	17	40*
C/C=C/c1ccc([C@H]2[C@@H](CO)N(C(=O)Cc3cccnc3)[C@@H]2CNC(C)=O)cc1	/	3	/	/	/
C[C@@H]1CCCCO[C@H](CN(C)Cc2ccc(C(=O)O)cc2)[C@@H](C)CN([C@H](C)CO)C(=O)c2cc(NC(=O)NC3CCCCC3)ccc2O1	/	1	/	/	/
C[C@H](CO)N1C[C@H](C)[C@H](CN(C)C(=O)Nc2ccccc2)OCCCC[C@H](C)Oc2ccc(NC(=O)NC3CCCCC3)cc2C1=O	/	1	/	/	/
Cc1cc2cc(CN3C(=O)c4ccccc4C3=O)ccc2n1C	16	/	1	4	46*
CCCCn1nnnc1C(c1cc2ccccc2o1)N1CCCCC1 (stereo not drawn)	0	3	/	-11	8
Cc1ccc(NC(=O)CSC2=NN3CCCC(=O)N=C3S2)c(C)c1	0	9.7*	-2	5	-1
Oc1cccc(Nc2nc(-c3ccccc3Cl)nc3ccccc23)c1	1	1	-7	-3	0
CCN1CCCC1CNC(=O)c1ccccc1Cl (stereo not drawn)	-2	/	1	6	-5
